# Only some compounds are listed: those with a hit (about 2.2% of all), similar ones and a draw of the others.
# EWS-Fli block: EWS/Fli-driven NR0B1 reporter inhibitors, primary screen, A673 cells, NR0B1 luciferase, luminescence, MLPCN library; viability-normalised; inhibition, % at 12.6 µM; actives 0.67% (n = 350,000);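 active = mean inhibition of at least 50% after viability correction, with every replicate also passing that limit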;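 note: firefly luciferase signal divided by Alamar Blue viability fluorescence both relative to DMSO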
# PAX8 inh HTS: inhibitors of PAX8-driven TPO luciferase reporter, primary screen, RMG-I cells, single concentration. actives 1.2% (n = 360,000). SteadyGlo, 24 h. inhibition, % at 12.6 µM;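 active = mean replicate inhibition at least 60% with every replicate also reaching 60%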;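 note: luciferase light reporting Pax8 driven TPO promoter activity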
# EBV LMP1 NFkB: EBV LMP1-driven NF-kappaB luciferase reporter inhibitors, primary screen, cell-based, luminescence, single point; LMP1-induced NF-kappaB luciferase reporter cells; inhibition, % at 12.5 µM; actives 0.69% (n = 350,000); AID 504558, 2011; in the data active = inhibition above about 41%
# TRPM1 prom inh: inhibitors of MITF-dependent TRPM1 promoter reporter, primary screen, cell-based, SK-MEL-5, single point, luciferase; SK-MEL-5 TRPM1 promoter luciferase, 24 h; inhibition, % at 12.5 µM; actives 0.83% (n = 330,000); AID 488899, 2010;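 active = mean inhibition across replicates of 60% or more, whatever share of single replicates reaches that level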
# LGR2 inh: inhibitors of bursicon-induced LGR2 CRE-luciferase signal, primary screen, cell-based, HEK293, CRE-luciferase reporter, bursicon stimulation; Drosophila bursicon receptor LGR2 (rickets); bursicon-stimulated, 4 h; inhibition, % at 9.99 µM; actives 0.35% (n = 380,000); AID 720647, 2013;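 active = drop in luminescence signal, shown as inhibition above about 50% in the replicate tests, limit read from the data, passing the limit was not always enough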;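 note: agonist challenge used bursicon conditioned medium at about half maximal strength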
# PGC1a acetyl inh: inhibitors of PGC1a acetylation signal, primary screen, cell-based, U2OS, AlphaScreen, inhibitor mode. inhibition, % at 15.6 µM. AlphaScreen anti-acetyl-lysine; with virally co-expressed GCN5 acetyltransferase. actives 0.17% (n = 350,000);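 active = every replicate shows inhibition of at least 40%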
# A number is an active result; - = inactive; ? = inconclusive; . = not tested or not shown.
SMILES,EWS-Fli block,PAX8 inh HTS,EBV LMP1 NFkB,TRPM1 prom inh,LGR2 inh,PGC1a acetyl inh
O=S(=O)(/C(=C\c1ccc(C(F)(F)F)cc1)c1nc2ccccc2[nH]1)c1ccccc1,.,.,-,97,.,?
COc1ccc(S(=O)(=O)N(C)C[C@@H]2Oc3cc(C#CC4CC4)ccc3S(=O)(=O)N([C@H](C)CO)C[C@@H]2C)cc1,-,.,.,.,-,-
O=C(NC(=S)NCc1ccccc1)c1ccccc1,.,-,-,104.3,-,.
CCOC(=O)c1ccc(N2C(=O)CC(N3CCC(O)(c4ccc(Br)cc4)CC3)C2=O)cc1 (configuration not stated),.,.,-,-,.,47.2
N#Cc1cccc(-c2ccc([C@@H]3[C@@H]4CN(S(=O)(=O)c5ccc(-c6ccccc6)cc5)C[C@H]3N4)cc2)c1,74,-,.,.,-,93
Cc1nc(N2CCOCC2)c2cc(-c3ccccc3)sc2n1,.,.,-,-,.,.
CC(C)CCNC(=O)C(c1ccncc1)N(Cc1cccs1)C(=O)Cn1nnc(-c2ccc(F)cc2)n1 (configuration not stated),.,80,-,76,.,-
CN(C)Cc1cn(CC[C@H]2CC[C@@H](NC(=O)Nc3ccccc3F)[C@H](CO)O2)nn1,-,-,.,.,-,-
CC(C)(C)C(=O)N1CCN(c2ccc(NC(=O)c3ccc([N+](=O)[O-])o3)cc2)CC1,53.5,100.9,-,81.4,-,.
CN(C)C(=O)[C@@H]1[C@@H](CO)[C@@H]2Cn3c(ccc(C4=CCCC4)c3=O)[C@H]1N2C,-,.,.,.,-,.
O=C(CSc1ccccn1)Nc1ccc(NC(=O)CSc2ccccn2)cc1,-,-,-,-,-,.
C[C@H](O)C#Cc1cnc2c(c1)C(=O)N([C@H](C)CO)C[C@@H](C)[C@H](CN(C)C(=O)c1ccncc1)O2,-,.,.,.,-,-
Cc1ccc(N(C)S(=O)(=O)c2ccc(-c3cc(C)no3)s2)cc1,54.0,-,-,-,-,-
Cc1nnc(Sc2cc(NCCCO)c([N+](=O)[O-])c3nonc23)s1,-,75.3,-,75.0,-,-
COc1cccc(NC(=O)N2CCc3nc(Nc4ccc(C(C)C)cc4)ncc3C2)c1,-,-,.,.,.,-
COc1cc(SC)ccc1C(=O)Nc1ncc(C)s1,81.1,84.5,74.2,65.5,102.4,.
O=C(O)c1cccc(NC(=O)c2cn(-c3ccccc3)nc2-c2ccc(F)cc2)c1,-,-,82,-,-,-
C[C@H](NC(=O)C[C@@H]1C[C@@H]2c3cc(NC(=O)Nc4ccc(C(F)(F)F)cc4)ccc3O[C@@H]2[C@@H](CO)O1)c1ccccc1,-,107,.,.,-,-
C[C@@H]1CN([C@H](C)CO)C(=O)c2cc(NC(=O)Nc3ccc(F)cc3)ccc2O[C@@H](C)CCCCO[C@H]1CN(C)C(=O)Nc1ccc(C(F)(F)F)cc1,-,87,.,.,-,-
Cc1cc(-c2csc(NC(=O)c3ccc(C#N)cc3)n2)c(C)n1Cc1ccco1,-,121.0,-,-,.,.
O=C(CSc1ccccn1)Nc1nonc1[N+](=O)[O-],.,-,-,85.6,-,.
COc1cccc(/C=C2\CCc3ccccc3C2=O)c1,-,-,-,-,-,.
Cc1ccccc1NC(=O)Nc1ccc2c(c1)C(=O)N(C)[C@H]1CC[C@@H](CC(=O)NCC3CC3)O[C@@H]1CO2,-,-,.,.,-,-
O=C(Nc1ccccc1)N[C@H]1CC[C@@H](CCn2cc(-c3ccccc3F)nn2)O[C@H]1CO,-,.,.,.,-,-
Cc1nc(N2CCCCC2)c2c(-c3cccs3)csc2n1,-,-,-,-,-,.
Cc1nnc(Sc2cc(NCCO)c([N+](=O)[O-])c3nonc23)s1,-,-,-,67.3,-,.
O=[N+]([O-])c1ccc(N=NN(CCO)CCO)cc1,-,-,-,-,-,.
O=C(N[C@H]1CC[C@H](CCNC(=O)C2CCC2)O[C@H]1CO)c1ccncc1,-,-,.,.,-,-
Cc1cc2ccccn2c1C(=O)c1cccc([N+](=O)[O-])c1,-,-,-,-,-,-
COc1ccc(/C=N/Nc2ccc(C(=O)O)cc2)cc1OC,-,-,-,-,-,-

# High-throughput results deposited in PubChem BioAssay by Broad Institute.
